Experimental findings from PubChem BioAssay (Tox21) are described below.

SMILES strings stand for the structures. Calls of active or inactive are those of the source. The call rests on the fitted dose curve.
On the % scale 0 is the no-effect control and ±100 the full control effect.

This assay deals with Acetylcholinesterase (Homo sapiens) (UniProt P22303). Put plainly: Acetylcholinesterase (AChE) small molecule antagonists: enzyme-based qHTS assay with human liver microsomes (AID 1347399). Further: nearly all actives have a fitted effect of over 60% in size. Conditions: Potency: qHTS inhibition; outcome: qHTS inhibition; series mostly up to 115 µM; activity change, negative = inhibition: at the top concentration. Summed up: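 Recombinant human AChE (50 mU/mL in the enzyme mix) and human liver microsomes (0.25 mg/mL final) were preincubated with compound and NADPH (0.25 mg/mL final) for 30 min at 37 C. Acetylthiocholine/DTNB was then added; thiocholine was read colorimetrically after 10 min at room temperature.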
Chain of Acetylcholinesterase (Homo sapiens) (P22303 whole entry, looked up): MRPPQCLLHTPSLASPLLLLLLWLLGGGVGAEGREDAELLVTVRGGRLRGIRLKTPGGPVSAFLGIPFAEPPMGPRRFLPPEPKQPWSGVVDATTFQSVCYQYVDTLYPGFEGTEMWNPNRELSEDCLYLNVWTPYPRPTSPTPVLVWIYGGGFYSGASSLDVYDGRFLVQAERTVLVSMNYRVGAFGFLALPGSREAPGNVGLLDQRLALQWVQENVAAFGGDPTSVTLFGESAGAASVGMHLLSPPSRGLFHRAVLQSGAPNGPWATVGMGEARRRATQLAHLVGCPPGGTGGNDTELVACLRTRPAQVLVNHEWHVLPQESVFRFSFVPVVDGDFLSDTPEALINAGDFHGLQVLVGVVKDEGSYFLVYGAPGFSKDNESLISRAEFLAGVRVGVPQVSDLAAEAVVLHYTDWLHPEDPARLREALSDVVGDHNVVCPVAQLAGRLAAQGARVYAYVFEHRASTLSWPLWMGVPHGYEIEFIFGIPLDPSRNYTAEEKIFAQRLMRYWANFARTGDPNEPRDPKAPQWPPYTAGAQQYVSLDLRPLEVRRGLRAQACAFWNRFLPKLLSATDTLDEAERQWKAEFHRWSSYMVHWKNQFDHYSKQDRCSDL
Background: In qHTS, concentration-response curves come from the screen itself.
`O=C(O)c1c2ccccc2cc2ccccc12`: the “activity change, negative = inhibition” value was -0.307% (inactive).

Consider `Cc1onc(-c2c(Cl)cccc2Cl)c1C(=O)N[C@@H]1C(=O)N2[C@@H]1SC(C)(C)[C@@H]2C(=O)O`, for which the “activity change, negative = inhibition” value is -0.591% [at 53 µM] (inactive).

On to `CC(C)CCCCOC(=O)c1ccccc1C(=O)OCCCCC(C)C`, for which the “activity change, negative = inhibition” value is -0.511% (inactive).

`CC1(C)[C@@H](O)CC[C@]2(C)[C@H]3C(=O)C=C4[C@@H]5C[C@@](C)(C(=O)O)CC[C@]5(C)CC[C@@]4(C)[C@]3(C)CC[C@@H]12`: the “activity change, negative = inhibition” value was 2.17% (inactive).

In the case of `CC(C)c1cccc(C(C)C)c1NC(=O)NS(=O)(=O)c1cc(C(C)(C)O)co1`, the “activity change, negative = inhibition” value is 0.146% (inactive).

Take `CC(=O)OCC(=O)[C@@]1(OC(C)=O)[C@@H](C)C[C@H]2[C@@H]3C[C@H](F)C4=CC(=O)C=C[C@]4(C)[C@@]3(F)[C@@H](O)C[C@@]21C`: the “activity change, negative = inhibition” value was -4.7% [at 53 µM] (inactive).

In the case of `C=CCCCCCCCCCCCC`, the “activity change, negative = inhibition” value was -1.46% (inactive).

Regarding `NC(=O)c1ccccc1C(N)=O`, the “activity change, negative = inhibition” value was -0.341% (inactive).

With `O=Cc1ccc(F)cc1`, the “activity change, negative = inhibition” value is -1.07% (inactive).

As for `O=C1Cc2ccccc2N1c1c(Cl)cccc1Cl`, the “activity change, negative = inhibition” value is 1.06% (inactive).

With `Cc1c[nH]c(=S)[nH]c1=O`, the “activity change, negative = inhibition” value was -1.94% (inactive).

`CCOC(=O)CS`: the “activity change, negative = inhibition” value is 2.83% (inactive).

Regarding `Nc1nc(-c2ccccc2)cs1`, the “activity change, negative = inhibition” value is -2% (inactive).

With `CCCCCCCCCCCCN(CCCCCCCCCCCC)CCCCCCCCCCCC`, the “activity change, negative = inhibition” value was -0.234% (inactive).

`COC(C)(C)CC(C)=O`: the “activity change, negative = inhibition” value is 0% (inactive).

With `Cc1ccc(N(CCO)CCO)cc1`, the “activity change, negative = inhibition” value was -1.03% (inactive).

On to `O=S(O)CO`, for which the “activity change, negative = inhibition” value was 2.21% (inactive).

As to `Cc1nc(C)nc(N2C[C@@H](C)N(c3ccnc([C@@H](C)O)n3)[C@@H](C)C2)n1`, the “activity change, negative = inhibition” value was -1.7% [at 53 µM] (inactive).

In the case of `CC(O)CN(CCCN(C)C)CCCN(C)C` (centres undefined), the “activity change, negative = inhibition” value is -0.617% (inactive).

Take `OCCc1ccncc1`: the “activity change, negative = inhibition” value is 0.009% (inactive).

As for `CCOC(=O)[C@@H](C)Oc1ccc(Oc2nc3ccc(Cl)cc3o2)cc1`, the “activity change, negative = inhibition” value is -0.765% (inactive).

Turning to `C=CCOc1nc(OCC=C)nc(OCC=C)n1`, the “activity change, negative = inhibition” value is 0.807% (inactive).

For the molecule `C=CC1CC2C=CC1C2` (centres undefined), the “activity change, negative = inhibition” value is 0% (inactive).

With `CCOC(=O)CC(=O)c1cc(F)c(Cl)nc1Cl`, the “activity change, negative = inhibition” value is 1.05% (inactive).

Turning to `Cc1ccc(Cl)cc1Cl`, the “activity change, negative = inhibition” value is 2.36% (inactive).

`CC(C)=CCC/C(C)=C\C#N`: the “activity change, negative = inhibition” value is 0.0764% (inactive).

In the case of `COc1cc2nc(Cl)nc(N)c2cc1OC`, the “activity change, negative = inhibition” value was -1.33% [at 53 µM] (inactive).

Consider `C=CCCCCCCCCC(=O)OCCCC`, for which the “activity change, negative = inhibition” value was -2.91% (inactive).

For `CCC(C)(Oc1ccc(C2(c3ccc(OC(C)(CC)C(=O)O)cc3)CCCCC2)cc1)C(=O)O` (centres undefined), the “activity change, negative = inhibition” value is 0.168% [at 53 µM] (inactive).

For the molecule `CCOC(=O)[C@H](CCc1ccccc1)N[C@@H](C)C(=O)N1Cc2cc(OC)c(OC)cc2C[C@H]1C(=O)O`, the “activity change, negative = inhibition” value was 6.72% [at 53 µM] (inactive).

As for `C[C@@H](O)[C@H](N)C(=O)O`, the activity change, negative = inhibition was -2.85% [at 23.6 µM] (inactive).

Turning to `C=CCON/C(CCC)=C1\C(=O)CC(C)(C)C(C(=O)OC)=C1O`, the “activity change, negative = inhibition” value was 0.535% (inactive).

With `CC(C)=CCC[C@H](C)CCO`, the “activity change, negative = inhibition” value was -1.66% (inactive).

Regarding `CC(=O)Nc1ccc(S(N)(=O)=O)cc1`, the “activity change, negative = inhibition” value was -1.26% (inactive).

`NCC[C@H](O)C(=O)N[C@@H]1C[C@H](N)[C@@H](O[C@H]2O[C@H](CN)[C@@H](O)[C@H](O)[C@H]2O)[C@H](O)[C@H]1O[C@H]1O[C@H](CO)[C@@H](O)[C@H](N)[C@H]1O`: the activity change, negative = inhibition is -1.18% [at 0.435 µM] (inactive).

As to `CC(=O)Nc1cccc(N)c1`, the “activity change, negative = inhibition” value was -0.678% (inactive).

As to `C[C@H]1NCc2cc(-c3ccc4c(=O)c(C(=O)O)cn(C5CC5)c4c3OC(F)F)ccc21`, the outcome was inactive.

For the molecule `Cc1cccc([N+](=O)[O-])c1C(=O)O`, the “activity change, negative = inhibition” value was -1.68% (inactive).

In the case of `COCCOC(=O)C1=C(C)NC(C)=C(C(=O)OC/C=C/c2ccccc2)C1c1cccc([N+](=O)[O-])c1` (centres undefined), the “activity change, negative = inhibition” value is -0.0718% [at 53 µM] (inactive).
